Each structure is given as a SMILES string. Unmarked numbers belong to inactive results. Inconclusive results are not listed. Activity calls are given as the source filed them. The call rests on the fitted dose curve; in most records, active means well fitted curve in the direction sought with a large enough effect; inconclusive means small, poorly fitted or top-dose-only effect, or another doubt; inactive means no such curve, though single readings can be large; an effect the other way counts as inactive or inconclusive.

A short description of experiment [1]: qHTS for inhibitors of adenylyl cyclases using a fission yeast platform: a pilot screen against the NCATS LOPAC library (AID 1347410).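 Further: plate controls were DMSO vehicle for no effect and DPI positive control for full effect.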 To be noted: S. pombe CHP2027, fbp1-GFP fluorescence, 18 h, yeast expressing mammalian AC9 and human GNAS; series mostly up to 57.5 µM. In short, it runs like this: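 Fission yeast qHTS: CHP2027 cells (AC9-GNAS-PDE4D2, fbp1-GFP), 5x10^6 cells/mL working density, EMM + His/Lys/Ura; LOPAC at up to 57 µM final; 18 h dark, 30C; GFP by laser cytometry. DPI positive control, DMSO vehicle.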

Experiment [2] is described as follows: Validation qHTS assay for inhibitors of Activation Induced Cytidine Deaminase (AID): UDG Counterscreen signal (AID 1347427). Further: potency means the concentration at half of the fitted maximal effect. To be noted: biochemical UDG counterscreen, fluorescence signal; series mostly up to 115 µM. In short, it runs like this:
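Fluorescence at 560 nm excitation, 665 nm emission reports UDG signal after 250 mM NaOH (2x) addition and 30 min. Enzymes (AID 1 uM, UDG 2 U/mL, at 4/3x) preincubated 10 min with compound, then 4 h with 4x 250 nM DJC20/DJC23 substrate at room temperature.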

The target in experiment [3] is Single-stranded DNA cytosine deaminase (Homo sapiens) (UniProt Q9GZX7). The experiment in a line: Validation qHTS assay for inhibitors of Activation Induced Cytidine Deaminase (AID): AID signal (AID 1347429). Further: on the % scale 0 is the no-effect control and ±100 the full control effect. The settings on record: Recombinant AID, FRET ssDNA deamination with UDG, fluorescence; series mostly up to 115 µM. The gist of the method: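 AID+UDG coupled FRET deamination; cpds up to 114 uM final; DJC20/DJC23 substrate, 4 hr RT; NaOH stop, 30 min RT; read Ex 540/Em 590.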

Experiment [4] has as its target Calcium and integrin-binding protein 1 (Homo sapiens) (UniProt Q99828). The experiment in a line: Validation qHTS for Identification of Calcium Integrin Binding protein 1 (CIB1) Competitor (AID 1508618). Further: on the % scale 0 is the no-effect control and ±100 the full control effect. To be noted: CIB1-GST / FITC-alphaIIb peptide fluorescence polarization; series mostly up to 114 µM. The gist of the method:
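In this qHTS validation, the LOPAC set (up to 114 uM) was tested for blocking CIB1 binding to a fluorescein-tagged alphaIIb peptide, with FP detection at 480/540 nm.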
In general terms: Quantitative high-throughput screening tests each substance at several concentrations.

Experiment [5] is described as follows: Primary qHTS for small molecule stabilizers of the endoplasmic reticulum resident proteome: Secreted ER Calcium Modulated Protein (SERCaMP) assay (AID 1508630). Further: on the % scale 0 is the no-effect control and ±100 the full control effect. To be noted: SH-SY5Y GLuc-SERCaMP (Gaussia luciferase released on ER calcium loss) secretion, thapsigargin, luminescence; series mostly up to 38.4 µM. The gist of the method: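 The SH-SY5Y reporter protocol was run at 3 concentrations up to 38.3 uM (primary) or 11 concentrations (follow-up): 16 h compound, 100 nM thapsigargin for 4 h, then extracellular luciferase luminescence.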

The target of the next experiment is Papain (Carica papaya) (UniProt P00784). The experiment in a line: Primary qHTS assay for inhibitors of the protease papain (AID 1645873).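 Further: papain turnover of Z-FR-AMC read as the AMC fluorescence gain over 10 min.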 Further: potency means the concentration at half of the fitted maximal effect. The settings on record: papain Z-FR-AMC cleavage, AMC fluorescence; series mostly up to 49.8 µM.
The nature of experiment [6]: Primary qHTS for inhibitors of La Crosse Virus (LACV) - induced cell death in SH-SY5Y cells (AID 1508616). Further: potency means the concentration at half of the fitted maximal effect. To be noted: SH-SY5Y LACV cytopathicity rescue, ATP luminescence, 6 d; series mostly up to 9.63 µM. In short, it runs like this: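 Cytopathicity rescue screen: compounds pinned onto SH-SY5Y cells, which are then infected with LACV (MOI 0.01) and held 6 days at 37C. Percent activity is scaled between infected DMSO control and uninfected DMSO control.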

Experiment [7] is described as follows: Confirmatory qHTS for small molecule stabilizers of the endoplasmic reticulum resident proteome: Secreted ER Calcium Modulated Protein (SERCaMP) assay (AID 1508628). Further: nearly all actives have a fitted effect of over 40% in size. Further: potency means the concentration at half of the fitted maximal effect. To be noted: SERCaMP secreted luciferase ER calcium/proteostasis reporter; series mostly up to 76.3 µM. In short, it runs like this: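 GLuc-SERCaMP-expressing SH-SY5Y cells, pretreated 16 h with compound, are challenged with thapsigargin to empty ER calcium stores; after 4 h, coelenterazine is added directly to the medium and luminescence is imaged.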

The nature of experiment [8]: Counterscreen qHTS for small molecule stabilizers of the endoplasmic reticulum resident proteome: GLuc-NoTag assay (AID 1508627).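 Further: 0% = thapsigargin alone and -100% = DMSO vehicle control.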 The settings on record: Gaussia luciferase NoTag secretion counterscreen, luminescence, thapsigargin 100 nM for final 4 h; series mostly up to 76.4 µM. The gist of the method: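 Secreted GLuc lacking the SERCaMP modification is measured in SH-SY5Y cells exposed to compound for 19 h and then to thapsigargin (100 nM, 4 h) to deplete ER calcium; hits retested at 11 concentrations, up to 76.6 uM.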

Experiment [9] in a line: Cell Viability qHTS for small molecule stabilizers of the endoplasmic reticulum resident proteome (AID 1508629).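 Further: human SH-SY5Y neuroblastoma cells carrying the GLuc-SERCaMP reporter; compound exposure about 46 h in total before the viability read; on the % scale 0 is the no-effect control and ±100 the full control effect.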 The settings on record: cell viability counter-screen, 100 nM thapsigargin for final 4 h.

Chain of Papain (Carica papaya) (P00784 whole entry, looked up): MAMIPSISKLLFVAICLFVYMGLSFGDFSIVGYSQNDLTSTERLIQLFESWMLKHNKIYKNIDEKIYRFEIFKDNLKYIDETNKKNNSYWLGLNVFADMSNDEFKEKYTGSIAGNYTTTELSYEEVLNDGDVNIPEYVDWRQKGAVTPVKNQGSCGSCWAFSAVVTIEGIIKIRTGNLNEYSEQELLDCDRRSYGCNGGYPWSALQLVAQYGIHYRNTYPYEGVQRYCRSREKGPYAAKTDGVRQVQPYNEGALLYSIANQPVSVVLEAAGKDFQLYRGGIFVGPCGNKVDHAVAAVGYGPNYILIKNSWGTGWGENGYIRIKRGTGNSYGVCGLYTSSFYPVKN
Chain of Single-stranded DNA cytosine deaminase (Homo sapiens) (Q9GZX7 whole entry, looked up): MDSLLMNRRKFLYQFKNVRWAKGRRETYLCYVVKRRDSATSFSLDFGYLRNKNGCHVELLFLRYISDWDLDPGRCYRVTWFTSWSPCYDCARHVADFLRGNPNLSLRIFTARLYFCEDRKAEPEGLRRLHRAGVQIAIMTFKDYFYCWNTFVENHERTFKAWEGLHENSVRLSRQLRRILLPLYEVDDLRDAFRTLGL
Chain of Calcium and integrin-binding protein 1 (Homo sapiens) (Q99828 whole entry, looked up): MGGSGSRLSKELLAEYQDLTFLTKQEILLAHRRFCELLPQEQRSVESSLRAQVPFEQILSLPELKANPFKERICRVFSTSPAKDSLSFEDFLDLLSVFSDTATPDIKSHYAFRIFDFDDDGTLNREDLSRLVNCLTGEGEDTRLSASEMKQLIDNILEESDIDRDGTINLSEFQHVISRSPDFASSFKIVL

With `O=c1cc(-c2ccccc2)[nH]c2nc(Cl)ccc12`, the compound was classed as inactive in experiment [1]. In addition, the Potency entry (in experiment [2]; in [3]; in experiment [4]; in experiment [5]; with Papain (Carica papaya)) was “inactive” in each case.

Turning to `CCCCCCCCCCC(C)(C)C(=O)Nc1c(OC)cc(OC)cc1OC`, the call in [1] was inactive. The Potency result (in experiment [2]; in experiment [3]; in [6]; in experiment [5]; in the experiment with Papain (Carica papaya)) was “inactive” throughout.

For `N#C/C(=C\c1ccc(O)c(O)c1)C(=O)NCCc1ccccc1`, the compound was classed as inactive in [1]. The Potency result (in [2]; in experiment [3]; with Papain (Carica papaya)) was “inactive” each time.

For `CC#CCOC(=O)c1c(C)nc2sc3c(c2c1N)CCC(O)C3` (stereo unspecified), the outcome in experiment [1] was inactive. Moreover, the Potency result (in experiment [2]; in experiment [6]; in [4]; in experiment [5]; in the experiment with Papain (Carica papaya)) was “inactive” each time.

For `CC(=O)NNC(=O)N1Cc2ccccc2Oc2ccc(Cl)cc21`, the compound was called inactive in experiment [1]. The Potency result (in experiment [2]; in experiment [3]; in experiment [6]; in experiment [4]; in [5]; with Papain (Carica papaya)) was “inactive” throughout.

For `C=CC1(C)CC(=O)C2(O)C(C)(O1)C(OC(C)=O)C(O)C1C(C)(C)CCC(O)C12C` (stereo unspecified), the Potency result in experiment [2], in experiment [3] and in experiment [5] was “inactive” throughout.

In the case of `CCN(CC)CCCCCCCCOC(=O)c1cc(OC)c(OC)c(OC)c1`, the compound was classed as inactive in [1]. The Potency result (in experiment [2]; in experiment [3]; in experiment [5]; in the experiment with Papain (Carica papaya)) was “inactive” throughout.

Turning to `CNCCNS(=O)(=O)c1cccc2cnccc12`, the call in experiment [1] was inactive. Also, the Potency entry (in experiment [2]; in experiment [3]; in experiment [6]; in experiment [4]; in experiment [5]; with Papain (Carica papaya)) was “inactive” throughout.

For `Nc1nc2ccc(Cl)cc2c2nc(-c3ccco3)nn12`, the compound was called inactive in [1]. The Potency result in [2], in experiment [3], in [4] and in experiment [5] was “inactive” in each case. For the same compound, the Potency with Papain (Carica papaya) was 22.4 µM (active).

As for `Cc1ccccc1/C=C/C1=NCCN1`, the outcome in [1] was inactive. For the same compound, the Potency result (in [2]; in [6]; with Papain (Carica papaya)) was “inactive” in each case. In addition, in experiment [7], the Potency was 11.2 µM (active).

Regarding `CC(C)(CO)Cc1cc(C(C)(C)C)c(O)c(C(C)(C)C)c1`, the compound was classed as inactive in experiment [1]. Also, the Potency result (in experiment [2]; in experiment [3]; in [6]; in experiment [4]; in experiment [5]; with Papain (Carica papaya)) was “inactive” each time.

Take `CCC1(O)CC2CN(CCc3c([nH]c4ccccc34)[C@@](C(=O)OC)(c3cc4c(cc3OC)N(C=O)C3[C@]45CCN4CC=C[C@@](CC)([C@@H](OC(C)=O)[C@]3(O)C(=O)OC)[C@H]45)C2)C1` (stereo partly specified): in [1], the outcome was inactive. Further, the Potency result (in experiment [2]; in [6]; in experiment [4]; in experiment [5]; with Papain (Carica papaya)) was “inactive” in each case.

For `O=C(O)C1=CC(=C(c2ccc(O)c(C(=O)O)c2)c2ccc(O)c(C(=O)O)c2)C=CC1=O`, the compound was called inactive in experiment [1]. The Potency in [2] was 89.1 µM (active); with Papain (Carica papaya), 7.94 µM (active).

In the case of `C=CCN1CCc2c(cc(O)c(O)c2Br)[C@@H](c2ccccc2)C1`, the call in experiment [1] was inactive. Besides, the Potency result (in experiment [2]; in [3]; in [6]; in experiment [5]; in the experiment with Papain (Carica papaya)) was “inactive” throughout.

Turning to `OC[C@H]1O[C@@H](n2cnc3cncnc32)[C@H](O)[C@@H]1O`, the compound was called inactive in [1]. Also, the Potency result (in [2]; in experiment [3]; in [6]; in experiment [5]; with Papain (Carica papaya)) was “inactive” throughout.

For the compound `N#CC(=C(\N)Sc1ccccc1N)/C(C#N)=C(/N)Sc1ccccc1N`, the result in experiment [1] was inactive. For the same compound, the Potency entry in experiment [2], in experiment [3], in experiment [6] and in experiment [5] was “inactive” throughout.

In the case of `CN(C)S(=O)(=O)c1ccc2c(c1)/C(=C/c1cc3c([nH]1)CCCC3)C(=O)N2`, the Potency result (in experiment [2]; in experiment [4]; in [5]; with Papain (Carica papaya)) was “inactive” throughout.

`CCCC[C@@]1(C2CCCC2)Cc2cc(OCC(=O)O)c(Cl)c(Cl)c2C1=O`: the outcome in [1] was inactive. Also, the Potency result in [2], in experiment [6] and in experiment [5] was “inactive” throughout. In addition, the Potency with Papain (Carica papaya) is 25.1 µM (active).

Turning to `CCC1(O)CC2CN(CCc3c([nH]c4ccccc34)[C@@](C(=O)OC)(c3cc4c(cc3OC)N(C)C3[C@]45CCN4CC=C[C@@](CC)([C@@H](OC(C)=O)[C@]3(O)C(=O)OC)[C@H]45)C2)C1` (stereo partly specified), the Potency entry in experiment [2], in [3], in experiment [6] and in [5] was “inactive” throughout.

Take `CCCCOC(=O)NS(=O)(=O)c1sc(CC(C)C)cc1-c1ccc(Cn2c(CC)nc3c(C)cc(C)nc32)cc1`: the compound was called inactive in experiment [1]. In addition, the Potency result (in experiment [2]; in experiment [3]; in [4]; with Papain (Carica papaya)) was “inactive” in each case. Further, the Potency in experiment [7] was 15.8 µM (active).

For `C[C@@]1(C2CCCC2)Cc2cc(OCC(=O)O)c(Cl)c(Cl)c2C1=O`, the call in experiment [1] was inactive. The Potency result (in experiment [2]; in [3]; in experiment [6]; in experiment [5]; with Papain (Carica papaya)) was “inactive” in each case.

Regarding `O=C1NC(=O)c2cc(Nc3ccccc3)c(Nc3ccccc3)cc21`, the compound was classed as inactive in [1]. In addition, the Potency result (in experiment [2]; in experiment [3]; in experiment [6]; in experiment [4]; with Papain (Carica papaya)) was “inactive” each time.

For `S=C(S)N1CCCC1`, the Potency entry (in experiment [2]; in experiment [3]; in experiment [4]; in experiment [5]; in the experiment with Papain (Carica papaya)) was “inactive” throughout.

With `O=C(N[C@@H](Cc1ccccc1)C(=O)CCl)OCc1ccccc1`, the outcome in [1] was inactive. Moreover, the Potency entry in [2] and in experiment [5] was “inactive” each time. The figures for the Potency (in experiment [6]; in the experiment with Papain (Carica papaya)) were 1 µM (active) and 15.8 µM (active), respectively.

`C=CCNc1ncnc2ccc(Br)cc12`: in [1], the result was inactive. Also, the Potency entry (in [2]; in [3]; in experiment [6]; in experiment [4]; with Papain (Carica papaya)) was “inactive” in each case.

For the compound `COC(=O)C1=C(C)NC(C)=C([N+](=O)[O-])C1c1ccccc1C(F)(F)F` (stereo unspecified), in [1], the compound was called inactive. For the same compound, the Potency result (in experiment [2]; in experiment [6]; in [4]; in experiment [5]; with Papain (Carica papaya)) was “inactive” throughout.

Take `O=C(O)/C=C/c1cnc[nH]1`: the Potency result (in experiment [2]; in experiment [3]; in experiment [6]; in experiment [4]; with Papain (Carica papaya)) was “inactive” in each case.

As to `O=C1Nc2ccc(I)cc2/C1=C/c1cc(Br)c(O)c(Br)c1`, the outcome in [1] was inactive. Further, the Potency entry (in experiment [2]; in [6]; in [5]; with Papain (Carica papaya)) was “inactive” throughout.

Regarding `CC[C@@H]1Cc2cc(O)ccc2C2=C1c1ccc(O)cc1C[C@H]2CC`, the compound was called inactive in experiment [1]. Moreover, the Potency entry in [2], in [3], in experiment [6], in [4] and in experiment [5] was “inactive” each time. Also, the Potency with Papain (Carica papaya) is 5.01 µM (active).

With `O=c1cc(-c2ccccc2F)[nH]c2cc3c(cc12)OCO3`, the result in [1] was inactive. In addition, the Potency result in experiment [2], in experiment [3], in experiment [4] and in experiment [5] was “inactive” in each case.

Turning to `CCCCCCCCCCCCCCC[C@H](O)[C@H](N)CO`, the compound was called inactive in experiment [1]. Besides, the Potency result (in experiment [2]; in experiment [6]; in [4]; in experiment [8]; in [7]; with Papain (Carica papaya)) was “inactive” each time. In addition, in [9], the max response was -0.696%.

Regarding `NCCNS(=O)(=O)c1cccc2c(Cl)cccc12`, the compound was classed as inactive in experiment [1]. Further, the Potency result (in experiment [2]; in experiment [6]; in experiment [5]; in the experiment with Papain (Carica papaya)) was “inactive” each time.
